Measured values: PubChem BioAssay (NCATS)
Records with an inconclusive call do not appear. Activity calls are given as the source filed them. Calls follow the shape of the dose curve; as a rule, active = well fitted inhibition curve with a large enough effect; inconclusive = small, poorly fitted or top-dose-only effect; inactive = flat fitted curve, though single readings scatter.

Columns and labels:
CRL-7250 = normal cell line; experiment: Cytotoxic Profiling of Annotated Libraries Using Quantitative High-Throughput Screening (AID 1296008); details: Five cell lines viability, CellTiter-Glo ATP luminescence, 48-72 h; max response: stronger effect = lower value; as to max response: % is scaled to controls: 0 for no effect and ±100 for the full control effect
In short: (§1)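 Cytotoxicity was measured as CellTiter-Glo ATP luminescence, read after 10 min at room temperature. Compound treatment of the cells lasted 48 or 72 hr at 37 degrees Celsius in a qHTS format.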

HaCat [1] = experiment: as above; details: Five cell lines viability, CellTiter-Glo ATP luminescence, 48-72 h; max response: stronger effect = lower value
In short: as §1

KB-3-1 = experiment: as above; details: Five cell lines viability, CellTiter-Glo ATP luminescence, 48-72 h; max response: stronger effect = lower value
In short: as §1

NIH3T3 = experiment: as above; details: Five cell lines viability, CellTiter-Glo ATP luminescence, 48-72 h; max response: stronger effect = lower value
In short: as §1

HACAT [2] = experiment: qHTS assay to identify novel small-molecules to repurpose for Merkel cell carcinoma treatment (AID 1296009); details: MCC and control cell lines, CellTiter-Glo viability, 72 h; at 44.8 µM (top of the series) unless noted
In short: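 72 hr, 37 degree celsius; NPC 8-pt / MIPE 11-pt dose response; compound pinned in DMSO; CellTiter-Glo, 10 min RT, luminescence; normalized to no-cell and DMSO controls.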

Measured: max response
Also: nearly all actives have a fitted effect of over 60% in size.

Cc1cc(NC(=O)NCCN2CCC(O)(Cc3ccccc3)CC2)c2ccccc2n1
inactive: CRL-7250 2.34% | HaCat [1] | KB-3-1 -1.93% | NIH3T3 | HACAT [2]

O=C(c1ccc(OC(F)F)c(C#Cc2ccccn2)c1)N1Cc2cccnc2C1
inactive: CRL-7250 4.31% | HaCat [1] | KB-3-1 -1.9% | NIH3T3 3.1% | HACAT [2]

Fc1ccc(CN2CCC(Nc3ccc(C(F)(F)F)nn3)CC2)cc1F
inactive: CRL-7250 -3.28% | HaCat [1] | KB-3-1 -12.1% | NIH3T3 -5.8% | HACAT [2]

C/C=C(\C)C(=O)OC1C[C@@]2(COC(C)=O)O[C@H]2/C=C\[C@@]2(C)O[C@@H]2[C@H]2OC(=O)C(COC(C)=O)=C12 (stereo partly drawn)
inactive: CRL-7250 -2.2% | HaCat [1] | KB-3-1 7.77% | NIH3T3 3.22% | HACAT [2] inactive [at 17.4 µM]

CC(C)=CCc1cc2c(cc1O)OC[C@H]1c3ccc(O)cc3O[C@@H]21
inactive: CRL-7250 -7.41% | HaCat [1] -13.5% | KB-3-1 -5.17% | NIH3T3 -23.2%

C1=Cc2ccccc2C(=C2CCN(CCCCc3nn[nH]n3)CC2)c2ccccc21
inactive: CRL-7250 | HaCat [1] | KB-3-1 -8.87% | NIH3T3 | HACAT [2]

CC(=O)O[C@@H]1[C@@H](O)[C@H](O[C@@H]2[C@@H](O)[C@@H](O)[C@H](O[C@H]3[C@H](O[C@H]4[C@H](O[C@H]5CC[C@@]6(C)C(CC[C@]7(C)C6CC=C6[C@@H]8CC(C)(C)CC[C@]8(C(=O)O)CC[C@]67C)[C@]5(C)CO)O[C@H](CO)[C@@H](O)[C@@H]4O)OC[C@@H](O)[C@@H]3O)O[C@H]2C)OC[C@H]1O (stereo partly drawn)
inactive: CRL-7250 -25.8% | HaCat [1] 3.54% | KB-3-1 9.51% | NIH3T3 3.03%
